Reference: the supplement of paper PMC12636033
± gives the standard deviation of the averaged measurements. In all, about 33,000 sequences were measured (“E-score (rank enrichment, -0.5 to 0.5)”: median about -0.0075, highest 2% from about 0.23 on). This excerpt belongs to a sample that is enriched for the highest values.

These sequences were tested on WT Max(13-93) synthetic (M65Nle) (assay: PBM 8-mer E-score (E-score (rank enrichment, -0.5 to 0.5)); higher = stronger preferential binding).
Procedure: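 Protein binding microarray (universal PBM chip covering all 10-mers in fixed probe flanks) with chemically synthesized human Max(13-93) bHLH-LZ analogs (not full-length Max) bearing noncanonical residues (hArg, Tha, Aib, Nle at 65) and aromatic Cys staples. Read-out per 8-mer (and its reverse complement): E-score (rank-based enrichment, -0.5 to 0.5) and Z-score of median probe intensity.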

Sequence	PBM 8-mer E-score
ACACGTAG	0.0871 ± 0.035
TAGATTGA	-0.00515 ± 0.13
AACCCCAT	0.00208 ± 0.027
CTACCTAA	0.0741 ± 0.11
CTGCATGA	-0.175 ± 0.057
AACAGACT	0.125 ± 0.061
CCCCCATC	0.0485 ± 0.11
AATATGTC	0.0761 ± 0.1
AAAATTTG	0.027 ± 0.066
TCCTTTCA	0.177 ± 0.086
GAGATACA	0.0679 ± 0.025
TCGGACCA	-0.114 ± 0.059
ATAAAACG	0.163 ± 0.16
CCCTACGG	-0.21 ± 0.015
AATGTGTG	0.267 ± 0.05
CAGGGGTC	-0.0985 ± 0.052
CATGTGCC	0.327 ± 0.011
TGCTGTAA	0.00145 ± 0.0042
CAGTATTC	0.0983 ± 0.017
ACGTGCCA	0.294 ± 0.025
AAATCCAG	-0.00945 ± 0.12
ACACACGG	-0.09 ± 0.023
ACCACGCG	0.361 ± 0.016
AAGTGGTG	-0.0214 ± 0.11
ACGCTACT	-0.103 ± 0.057

Sequence	PBM 8-mer E-score
ATATAAGA	0.257 ± 0.1
AAAAACCA	0.238 ± 0.057
ACACACAT	0.208 ± 0.024
TCGTGCAA	0.131 ± 0.057
AACATAAC	0.247 ± 0.07
CGTAACAA	0.136 ± 0.087
CGTTGCCA	0.0775 ± 0.02
AATACCAC	0.232 ± 0.0071
ACGTTATC	0.133 ± 0.013
GTGTCCTA	-0.012 ± 0.016
ACACGCGG	0.281 ± 0.03
CCGTGACC	-0.23 ± 0.064
CACGTAAA	0.13 ± 0.054
CCCACATC	-0.1 ± 0.063
GTGTATTA	0.247 ± 0.035
TTTATAAA	0.176 ± 0.057
ATCTTAGG	-0.0691 ± 0.031
AAGGCAAG	0.149 ± 0.045
GTGTCCGA	-0.00187 ± 0.12
ATTAATAA	0.195 ± 0.023
GACGACAA	0.0432 ± 0.014
ATATTAGA	0.172 ± 0.004
AACCGCAT	-0.102 ± 0.13
CATGATGA	0.233 ± 0.045
GATACTGA	-0.0332 ± 0.11

Sequence	PBM 8-mer E-score
GGGGACAC	-0.27 ± 0.018
GACGTCGC	-0.091 ± 0.13
ATAATATG	0.2169 ± 0.00097
CCGTGCAA	-0.0752 ± 0.025
CATGCTGG	0.314 ± 0.04
AATGAATT	0.128 ± 0.086
CATGTTGG	0.156 ± 0.063
AATATAAT	0.156 ± 0.023
CACCCTTA	0.118 ± 0.056
GCTCCTCC	-0.127 ± 0.14
CGTTGCAA	-0.0452 ± 0.0072
GATAGGTA	0.24 ± 0.073
CATGTATC	0.185 ± 0.028
GAAGAATA	0.104 ± 0.034
AGTATAAC	0.0201 ± 0.0067
ATCATGTC	0.186 ± 0.057
ATGTGCAA	0.203 ± 0.06
CCTGTGAA	-0.00915 ± 0.077
TGTTATAA	0.255 ± 0.026
GCGTGGCC	0.0675 ± 0.016
AATATGTG	0.273 ± 0.036
ATAACAAC	0.265 ± 0.079
ATATAACG	0.299 ± 0.0035
CATCAAAA	0.0623 ± 0.033
GTCGCATA	0.127 ± 0.004

Sequence	PBM 8-mer E-score
CTCTAATC	-0.0502 ± 0.086
ACAATACA	0.106 ± 0.079
GTAACAAA	0.126 ± 0.0055
TCCATTAA	0.0431 ± 0.0063
AAACATAG	0.21 ± 0.031
GTTCATTA	0.113 ± 0.06
CAAGCATC	0.00917 ± 0.063
GCATGACA	0.2006 ± 0.0015
CAATCCAG	0.0833 ± 0.0029
CCATGTCA	-0.0624 ± 0.05
AAATGGTG	-0.0479 ± 0.077
ATAACAAT	0.168 ± 0.0023
ACAAAAAC	0.215 ± 0.07
AATAATGT	0.173 ± 0.097
AACATGGA	0.106 ± 0.052
ACAAAAAT	0.111 ± 0.084
CACACATA	0.0464 ± 0.029
AATTAATA	0.243 ± 0.094
ATAATACA	0.265 ± 0.036
AACATGCC	0.093 ± 0.12
GCACATGC	0.251 ± 0.032
CATATTAG	0.15 ± 0.046
ATAACAAG	0.223 ± 0.0096
TATAACAA	0.24 ± 0.026
AGTCACAT	0.251 ± 0.0014

Sequence	PBM 8-mer E-score
GTTTCGTA	0.0743 ± 0.067
ACTTGGCA	0.0244 ± 0.14
CCTTTTTA	0.171 ± 0.029
AACTATTG	0.139 ± 0.033
AGAGGCTC	-0.129 ± 0.083
AACACGCC	0.0311 ± 0.14
CATTTGAC	0.0512 ± 0.021
AAAGGATC	-0.108 ± 0.042
CGCCGTTC	-0.101 ± 0.024
AGTTTCAA	-0.0849 ± 0.1
AAGTGTAT	0.149 ± 0.018
AAGTGACT	-0.00483 ± 0.05
AAATGTGG	0.245 ± 0.048
CCCACGCC	-0.00325 ± 0.11
ACGCTACA	0.275 ± 0.013
CAATGATC	-0.0206 ± 0.062
CCGAATCG	-0.0138 ± 0.033
ACGTGAAT	0.239 ± 0.066
CCCTATTC	0.0618 ± 0.016
CATGCCGC	0.0835 ± 0.051
GCGACGAC	-0.0631 ± 0.081
CAGGGTAC	-0.008 ± 0.013
AATGTATG	0.255 ± 0.086
GATGGTTA	0.0493 ± 0.12
GATAACTA	0.235 ± 0.061

Sequence	PBM 8-mer E-score
AAACCACA	0.223 ± 0.0085
CACATGTA	0.379 ± 0.0071
AGATGGAC	-0.09113 ± 0.00061
AAAGAAAC	0.0488 ± 0.013
GTATTATA	0.251 ± 0.046
AAGTTAAG	-0.0928 ± 0.093
TGGGCACA	0.0612 ± 0.062
ACGTGTTA	0.333 ± 0.053
ATGGAGGC	-0.00616 ± 0.011
AAGTATAT	0.0964 ± 0.13
CCTAGAAC	-0.0877 ± 0.0018
ATATGTAA	0.239 ± 0.05
AATTAATC	0.0672 ± 0.11
GCGCTAAC	-0.0628 ± 0.026
CTGCAGAA	-0.039 ± 0.059
AATAGGTA	0.195 ± 0.0039
GAACAACA	0.0194 ± 0.12
AAATGTAG	0.144 ± 0.015
CCTAACAA	0.11 ± 0.026
CTGAGATA	-0.222 ± 0.091
ATGACACG	0.298 ± 0.039
AACATAGT	0.0321 ± 0.091
GACATACA	0.162 ± 0.037
CTTTGCCA	-0.107 ± 0.097
GTGAGGGA	-0.116 ± 0.061

Sequence	PBM 8-mer E-score
GAAGGAGC	-0.0442 ± 0.0094
AGGGCGTA	0.122 ± 0.028
TACGTATA	0.094 ± 0.091
CAGATATA	0.108 ± 0.023
AAGTGTCT	-0.104 ± 0.07
ACTGATGC	-0.0431 ± 0.041
ATGATTTA	0.178 ± 0.027
CGCCCGGA	-0.201 ± 0.068
CATGTGAG	0.226 ± 0.08
ATGTTCCC	0.0189 ± 0.083
ACGCCAAC	-0.125 ± 0.04
ATGTGAGA	0.231 ± 0.13
CGCTTCCG	-0.206 ± 0.041
GCGCTCTA	-0.19 ± 0.062
AACGTTCT	0.0268 ± 0.08
GAACACGC	0.105 ± 0.04
CTATGTGA	0.0181 ± 0.018
ATACATTC	0.285 ± 0.006
CAAATGTG	0.152 ± 0.026
ATTTTATG	0.19 ± 0.12
GAAGCTCA	-0.152 ± 0.13
GGCCTTTA	0.0556 ± 0.0086
